# Laboratory results from PubChem BioAssay AID1159580 (chemical genetic matrix, 2015).
# Screen size: about 5,500 compounds; about 2,000 (36%) were called active. Roughly 18% stayed inconclusive and do not appear here. This is one part of the list. Unmarked numbers belong to inactive results. No stated cut-off is given here; in the data, active means normalized growth mostly below about 0.91 (no sharp cut-off); inconclusive means no clear call, values can overlap the other calls; inactive means mostly above about 0.92.
# Experiment: chemical genetic growth profiling, strain panel (AID 1159580);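 further: tested at 20 µM; growth read once vehicle control cultures reached saturation at 30 °C; 1 = growth at the plate median or of vehicle wells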
# Details: growth OD
compound,measurement,setting,value
Cc1cc(=O)[nH]c(=S)[nH]1,normalized growth,"S. cerevisiae deletion strains, locus YJR075W, strain HOC1, stronger effect = lower value",1.02
same,normalized growth,"S. cerevisiae deletion strains, locus YKL009W, strain mrt4, stronger effect = lower value",0.999
same,normalized growth,"S. cerevisiae deletion strains, locus YKL068W, stronger effect = lower value",1
same,normalized growth,"S. cerevisiae deletion strains, locus YKL085W, strain MDH1 (second series), stronger effect = lower value",0.977
same,normalized growth,"S. cerevisiae deletion strains, locus YKL085W, strain MDH1, stronger effect = lower value",0.977
same,normalized growth,"S. cerevisiae deletion strains, locus YKL160W, strain elf1, stronger effect = lower value",0.974
same,normalized growth,"S. cerevisiae deletion strains, locus YKL190W, strain CNB1, stronger effect = lower value",1
same,normalized growth,"S. cerevisiae deletion strains, locus YKR001C, strain vps1, stronger effect = lower value",1.01
same,normalized growth,"S. cerevisiae deletion strains, locus YKR026C, strain gcn3, stronger effect = lower value",0.992
same,normalized growth,"S. cerevisiae deletion strains, locus YKR091W, strain srl3, stronger effect = lower value",0.967
same,normalized growth,"S. cerevisiae deletion strains, locus YLL001W, strain dnm1, stronger effect = lower value",1.01
same,normalized growth,"S. cerevisiae deletion strains, locus YLL026W, stronger effect = lower value",0.979
same,normalized growth,"S. cerevisiae deletion strains, locus YLL041C, strain sdh2, stronger effect = lower value",0.978
same,normalized growth,"S. cerevisiae deletion strains, locus YLR027C, strain aat2, stronger effect = lower value",0.973
same,normalized growth,"S. cerevisiae deletion strains, locus YLR039C, strain RIC1, stronger effect = lower value",1.03
same,normalized growth,"S. cerevisiae deletion strains, locus YLR058C, strain SHM2, stronger effect = lower value",1.01
same,normalized growth,"S. cerevisiae deletion strains, locus YLR102C, strain apc9, stronger effect = lower value",1
same,normalized growth,"S. cerevisiae deletion strains, locus YLR113W, strain HOG1, stronger effect = lower value",1.03
same,normalized growth,"S. cerevisiae deletion strains, locus YLR221C, strain rsa3, stronger effect = lower value",0.973
same,normalized growth,"S. cerevisiae deletion strains, locus YLR258W, strain gsy2, stronger effect = lower value",0.98
same,normalized growth,"S. cerevisiae deletion strains, locus YLR262C, strain YPT6 (second series), stronger effect = lower value",0.981
same,normalized growth,"S. cerevisiae deletion strains, locus YLR262C, strain YPT6, stronger effect = lower value",1.07
same,normalized growth,"S. cerevisiae deletion strains, locus YLR268W, strain sec22, stronger effect = lower value",1.08
same,normalized growth,"S. cerevisiae deletion strains, locus YLR320W, strain mms22, stronger effect = lower value",0.956
same,normalized growth,"S. cerevisiae deletion strains, locus YLR330W, strain CHS5, stronger effect = lower value",1.01
same,normalized growth,"S. cerevisiae deletion strains, locus YLR342W, strain FKS1 (second series), stronger effect = lower value",1
same,normalized growth,"S. cerevisiae deletion strains, locus YLR342W, strain FKS1, stronger effect = lower value",0.985
same,normalized growth,"S. cerevisiae deletion strains, locus YLR357W, strain rsc2, stronger effect = lower value",0.944
same,normalized growth,"S. cerevisiae deletion strains, locus YLR370C, strain arc18, stronger effect = lower value",0.973
same,normalized growth,"S. cerevisiae deletion strains, locus YLR371W, strain rom2, stronger effect = lower value",1.02
same,normalized growth,"S. cerevisiae deletion strains, locus YLR384C, strain iki3, stronger effect = lower value",0.989
same,normalized growth,"S. cerevisiae deletion strains, locus YLR418C, strain cdc73, stronger effect = lower value",1.02
same,normalized growth,"S. cerevisiae deletion strains, locus YML016C, strain PPZ1, stronger effect = lower value",1.01
same,normalized growth,"S. cerevisiae deletion strains, locus YML032C, strain rad52, stronger effect = lower value",1.04
same,normalized growth,"S. cerevisiae deletion strains, locus YML120C, strain ndi1, stronger effect = lower value",0.972
same,normalized growth,"S. cerevisiae deletion strains, locus YML124C, strain tub3, stronger effect = lower value",1
same,normalized growth,"S. cerevisiae deletion strains, locus YMR058W, strain fet3, stronger effect = lower value",0.976
same,normalized growth,"S. cerevisiae deletion strains, locus YMR078C, strain ctf18, stronger effect = lower value",1.01
same,normalized growth,"S. cerevisiae deletion strains, locus YMR125W, strain sto1, stronger effect = lower value",0.933
same,normalized growth,"S. cerevisiae deletion strains, locus YMR129W, stronger effect = lower value",0.969
same,normalized growth,"S. cerevisiae deletion strains, locus YMR205C, strain PFK2, stronger effect = lower value",0.976
same,normalized growth,"S. cerevisiae deletion strains, locus YMR223W, strain ubp8, stronger effect = lower value",0.989
same,normalized growth,"S. cerevisiae deletion strains, locus YMR231W, strain pep5, stronger effect = lower value",1
same,normalized growth,"S. cerevisiae deletion strains, locus YMR263W, strain SAP30, stronger effect = lower value",1.03
same,normalized growth,"S. cerevisiae deletion strains, locus YMR307W, strain GAS1, stronger effect = lower value",1.05
same,normalized growth,"S. cerevisiae deletion strains, locus YNL067W, strain RPL9B, stronger effect = lower value",1.02
same,normalized growth,"S. cerevisiae deletion strains, locus YNL071W, strain lat1, stronger effect = lower value",0.963
same,normalized growth,"S. cerevisiae deletion strains, locus YNL128W, strain TEP1, stronger effect = lower value",1
same,normalized growth,"S. cerevisiae deletion strains, locus YNL153C, strain GIM3, stronger effect = lower value",1.03
same,normalized growth,"S. cerevisiae deletion strains, locus YNL183C, strain NPR1, stronger effect = lower value",0.977
same,normalized growth,"S. cerevisiae deletion strains, locus YNL209W, strain ssb2, stronger effect = lower value",0.973
same,normalized growth,"S. cerevisiae deletion strains, locus YNL233W, strain BNI4, stronger effect = lower value",1.02
same,normalized growth,"S. cerevisiae deletion strains, locus YNL248C, strain rpa49, stronger effect = lower value",0.872 (active)
same,normalized growth,"S. cerevisiae deletion strains, locus YNL250W, strain rad50, stronger effect = lower value",1.01
same,normalized growth,"S. cerevisiae deletion strains, locus YNL271C, strain bni1, stronger effect = lower value",1.01
same,normalized growth,"S. cerevisiae deletion strains, locus YNL298W, strain CLA4, stronger effect = lower value",1.01
same,normalized growth,"S. cerevisiae deletion strains, locus YNL307C, strain MCK1, stronger effect = lower value",1.01
same,normalized growth,"S. cerevisiae deletion strains, locus YNL322C, strain KRE1 (second series), stronger effect = lower value",0.969
same,normalized growth,"S. cerevisiae deletion strains, locus YNL322C, strain KRE1, stronger effect = lower value",1
same,normalized growth,"S. cerevisiae deletion strains, locus YNR049C, strain mso1, stronger effect = lower value",0.978
same,normalized growth,"S. cerevisiae deletion strains, locus YNR052C, strain pop2, stronger effect = lower value",1.01
same,normalized growth,"S. cerevisiae deletion strains, locus YOL006C, strain TOP1, stronger effect = lower value",1.08
same,normalized growth,"S. cerevisiae deletion strains, locus YOL012C, strain htz1",1.27
same,normalized growth,"S. cerevisiae deletion strains, locus YOL147C, strain pex11, stronger effect = lower value",1
same,normalized growth,"S. cerevisiae deletion strains, locus YOR001W, strain rrp6, stronger effect = lower value",0.975
same,normalized growth,"S. cerevisiae deletion strains, locus YOR061W, strain CKA2, stronger effect = lower value",1.01
same,normalized growth,"S. cerevisiae deletion strains, locus YOR069W, strain VPS5, stronger effect = lower value",1.01
same,normalized growth,"S. cerevisiae deletion strains, locus YOR070C, strain gyp1, stronger effect = lower value",0.987
same,normalized growth,"S. cerevisiae deletion strains, locus YOR080W, strain dia2, stronger effect = lower value",0.965
same,normalized growth,"S. cerevisiae deletion strains, locus YOR083W, strain WHI5, stronger effect = lower value",0.964
same,normalized growth,"S. cerevisiae deletion strains, locus YOR106W, strain vam3, stronger effect = lower value",0.999
same,normalized growth,"S. cerevisiae deletion strains, locus YOR136W, strain idh2, stronger effect = lower value",1
same,normalized growth,"S. cerevisiae deletion strains, locus YOR144C, strain elg1, stronger effect = lower value",1
same,normalized growth,"S. cerevisiae deletion strains, locus YOR184W, strain ser1, stronger effect = lower value",1.01
same,normalized growth,"S. cerevisiae deletion strains, locus YOR231W, strain MKK1, stronger effect = lower value",1.03
same,normalized growth,"S. cerevisiae deletion strains, locus YOR265W, strain rbl2, stronger effect = lower value",0.98
same,normalized growth,"S. cerevisiae deletion strains, locus YOR270C, strain vph1, stronger effect = lower value",0.976
same,normalized growth,"S. cerevisiae deletion strains, locus YOR290C, strain snf2, stronger effect = lower value",0.94
same,normalized growth,"S. cerevisiae deletion strains, locus YOR316C, strain cot1, stronger effect = lower value",1.01
same,normalized growth,"S. cerevisiae deletion strains, locus YPL051W, strain arl3, stronger effect = lower value",0.982
same,normalized growth,"S. cerevisiae deletion strains, locus YPL055C, strain LGE1, stronger effect = lower value",1
same,normalized growth,"S. cerevisiae deletion strains, locus YPL078C, strain atp4, stronger effect = lower value",0.973
same,normalized growth,"S. cerevisiae deletion strains, locus YPL106C, strain sse1, stronger effect = lower value",0.919
same,normalized growth,"S. cerevisiae deletion strains, locus YPL240C, strain hsp82, stronger effect = lower value",0.958
same,normalized growth,"S. cerevisiae deletion strains, locus YPL241C, strain CIN2, stronger effect = lower value",1.01
same,normalized growth,"S. cerevisiae deletion strains, locus YPL256C, strain CLN2, stronger effect = lower value",1.12
same,normalized growth,"S. cerevisiae deletion strains, locus YPR119W, strain clb2, stronger effect = lower value",1
same,normalized growth,"S. cerevisiae deletion strains, locus YPR141C, strain kar3, stronger effect = lower value",1
same,normalized growth,"S. cerevisiae deletion strains, locus YPR163C, strain tif3, stronger effect = lower value",1.01
same,normalized growth,"S. cerevisiae deletion strains, locus YPR167C, strain met16, stronger effect = lower value",1.01
same,normalized growth,"S. cerevisiae deletion strains, strain wtn01, stronger effect = lower value",1.03
same,normalized growth,"S. cerevisiae strains, strain wild type, stronger effect = lower value",1.01
